TDP1 cell CPT: qHTS for Inhibitors of human tyrosyl-DNA phosphodiesterase 1 (TDP1): qHTS in cells in presence of CPT; chicken DT40 Tdp1-/-;hTDP1 cells + 20 nM CPT, ATP luminescence, 48 h; Potency, µM (series often up to 46.2 µM), actives largely listed as inhibitors; AID 686979, 2013; hit rate 12% among 420,000; further: nearly all actives have a fitted effect of over 55% in size
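Cell growth measured by CellTiter-Glo luminescence after a minimum 48 h, 37 C compound exposure with 20 nM CPT in Tdp1-knockout DT40 cells stably expressing hTDP1, seeded 400/well; qHTS titration format.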
SW480 rerep: A quantitative high throughput screen for small molecules that induce DNA re-replication in SW480 colon adenocarcinoma cells | hit rate 1.8% among 340,000 | SW480 DNA re-replication, Hoechst DNA content imaging, 48 h | AID 624297, 2012 | Potency, µM (doses to about 46.1 µM), usual class: activators; further: nearly all actives have a fitted effect of over 55% in size
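Image-based read-out: total Hoechst fluorescence of nuclei (405 nm excitation, 500-530 nm emission), with hits raising the fraction of high-intensity nuclei. SW480 colon cells incubated 48 hr with compounds at 37 C.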
DT40 TDP1 no CPT: qHTS for Inhibitors of human tyrosyl-DNA phosphodiesterase 1 (TDP1): qHTS in cells in absence of CPT; hit rate 15% among 420,000; Potency, µM (titrated, usually from 46.2 µM), hits mostly inhibitors; DT40 Tdp1-/- hTDP1 cells, no CPT, ATP luminescence, 48 h; AID 686978, 2013; further: nearly all actives have a fitted effect of over 55% in size
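Growth kinetics read by CellTiter-Glo luminescence after ≥48 hr at 37 °C. Cells: DT40 Tdp1-/- stably carrying human TDP1, 400 per well, compound exposure in the absence of CPT (DMSO vehicle).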
Chronic BCR inh: qHTS Assay to Find Inhibitors of Chronic Active B-Cell Receptor Signaling. ABC-DLBCL IkBa-CBG/CBR reporter, luminescence ratio, 4 h. Potency, µM (series often up to 46.1 µM), actives largely listed as inhibitors. hit rate 0.05% among 340,000. AID 493014, 2011; active means well fitted inhibition curve with a large enough effect in the signal ratio, with a control signal flat, not every such curve was filed as active; inconclusive means small, poorly fitted or top-dose-only effect, or effect the other way, or a change in a side signal; the % refers to the signal ratio
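Doxycycline induced both beetle luciferases in TMD8 lymphoma cells; IKK-driven degradation limits the IkappaBalpha-fused green signal, while red luminescence normalises for cell number and nonspecific effects. Compounds tested up to 46 uM, 4 hrs.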
IL-1B inflam inh: qHTS for Inhibitors of Inflammasome Signaling: IL-1-beta AlphaLISA Primary Screen; THP-1 LPS/ATP IL-1B secretion, AlphaLISA, 16 h; hits give low values; activity change, % at 57.5 µM; hit rate 4.7% among 360,000; AID 743279, 2014; in the data active means activity change below about -50%; inconclusive means mostly about -30% to -49%
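Secreted IL-1B measured by AlphaLISA bead assay after 16 h compound exposure of THP-1 cells; compounds (final up to 57.5 uM) added 1 h before LPS (250 ng/mL) and ATP (1.25 mM) stimulation; lower signal means less secretion.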
MCF10A rerep: A quantitative high throughput screen for small molecules that induce DNA re-replication in MCF 10a normal breast cells; Potency, µM (doses to about 46.1 µM), hits mostly activators; MCF 10A DNA re-replication, Hoechst nuclear intensity, 48 h; hit rate 2.9% among 350,000; further: nearly all actives have a fitted effect of over 50% in size
Hits are given with their value; ! = not confirmed by another sample; [ ] = dose if it differs, or a comment. Rows were chosen to be rich in hits. Some 19% of all compounds tested hit in one or more screens of this group. Unless noted, the call rests on the fitted dose curve; in most records, active means well fitted curve in the direction sought with a large enough effect; inconclusive means small, poorly fitted or top-dose-only effect, or another doubt; inactive means no such curve, though single readings can be large; an effect the other way counts as inactive or inconclusive.

How did COc1cc(-c2cc(=O)c3c(C)cc(O)cc3o2)cc(OC)c1OC do in these assays?
TDP1 cell CPT: inconclusive; SW480 rerep: inactive; DT40 TDP1 no CPT: 8.2µM; IL-1B inflam inh: inactive; MCF10A rerep: inactive

How did C=CCN1CC(=O)N2C(c3ccccc3)c3[nH]c4ccccc4c3C[C@H]2C1=O (some centres undefined) do in these assays?
TDP1 cell CPT: inconclusive; SW480 rerep: inconclusive; DT40 TDP1 no CPT: 18µM; Chronic BCR inh: inconclusive; IL-1B inflam inh: inactive; MCF10A rerep: inactive

Results for O=C(CC[C@H]1O[C@@H](n2ccc(=O)[nH]c2=O)[C@H](O)[C@@H]1O)NCCCc1ccccc1 ?
TDP1 cell CPT: inactive; DT40 TDP1 no CPT: inactive; IL-1B inflam inh: inactive

How did COc1ccccc1CNc1ncnc2c1nc1n2CCCC1 do in these assays?
TDP1 cell CPT: inconclusive; DT40 TDP1 no CPT: 8.2µM

How did O=C(Cn1c(=O)oc2cc(S(=O)(=O)N3CCCCC3)ccc21)Nc1cccc(Cl)c1 do in these assays?
TDP1 cell CPT: 8.2µM; DT40 TDP1 no CPT: 9.2µM

How did Cc1ccc(-c2csc(N(CCO)CCCn3c(C(F)(F)F)nc4ccccc43)n2)cc1 do in these assays?
TDP1 cell CPT: 21µM; SW480 rerep: inconclusive; DT40 TDP1 no CPT: inconclusive; Chronic BCR inh: inactive; IL-1B inflam inh: inactive; MCF10A rerep: inconclusive

How did O=C(COC(=O)CNC(=O)c1ccc(Br)o1)Nc1ccccc1OC(F)F do in these assays?
TDP1 cell CPT: inactive; SW480 rerep: inactive; DT40 TDP1 no CPT: inactive; Chronic BCR inh: inconclusive; IL-1B inflam inh: inactive; MCF10A rerep: inactive

What do the screens show for `Cc1ccccc1NC(=S)N(Cc1ccccn1)Cc1ccccc1Cl`?
TDP1 cell CPT: inconclusive; SW480 rerep: inconclusive; DT40 TDP1 no CPT: inconclusive; Chronic BCR inh: inactive; IL-1B inflam inh: inconclusive; MCF10A rerep: inactive

What do the screens show for `CN1CCN(C(=O)c2ccc(-c3ccc(F)c(F)c3)c3ccoc23)CC1`?
TDP1 cell CPT: 16µM; DT40 TDP1 no CPT: 16µM; IL-1B inflam inh: inactive

Results for CSc1nc(-c2ccccc2)nn1C(=O)c1ccccc1 ?
TDP1 cell CPT: inconclusive; SW480 rerep: inactive; DT40 TDP1 no CPT: 23.1µM; Chronic BCR inh: inactive; IL-1B inflam inh: inactive; MCF10A rerep: inconclusive

What do the screens show for `Cc1ccc(C(C)(C)C)cc1S(=O)(=O)Nc1nc2ccccc2nc1Cl`?
TDP1 cell CPT: inconclusive; SW480 rerep: inactive; DT40 TDP1 no CPT: inconclusive; Chronic BCR inh: inactive; IL-1B inflam inh: inactive; MCF10A rerep: inactive

Results for CN(C)S(=O)(=O)c1ccc2c(c1)Cc1cc(S(=O)(=O)N(C)C)ccc1-2 ?
TDP1 cell CPT: inactive; SW480 rerep: inactive; DT40 TDP1 no CPT: inactive; Chronic BCR inh: inactive; IL-1B inflam inh: inactive; MCF10A rerep: inactive

How did COc1cccc(OC)c1OCCNCC1COc2ccccc2O1 (centres undefined) do in these assays?
TDP1 cell CPT: 15µM!; SW480 rerep: inconclusive; DT40 TDP1 no CPT: inconclusive; IL-1B inflam inh: inactive; MCF10A rerep: inactive

What do the screens show for `O=C(C[n+]1cccc(Br)c1)c1cccc([N+](=O)[O-])c1`?
TDP1 cell CPT: inactive; DT40 TDP1 no CPT: inactive

Screening results as filed in PubChem BioAssay.
